The values that follow come from PubChem BioAssay.

A short description of assay [1]: E. coli DRC41 culture turbidity changes, primary screen, E. coli filamentation inducer project, strain DRC41, OD650, 48 h (AID 1152).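 Further: E. coli MC1000 strain DRC41 lacking acrAB efflux pump and sulA.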 Particulars: E. coli DRC41 (acrAB sulA), higher = more signal, called active from +8 up or from −8 down.
Assay [2] can be described thus: small-molecule binders of probe aLefty1, primary screen, biochemical, small-molecule microarray, 635/667 nm fluorescence (AID 1153).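 Further: score merges spot fluorescence with signal-to-noise ratio from the scanned slide images.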 To be noted: higher = more signal.
Assay [3] is described as follows: PSAC antagonists in infected red cells, primary screen, cell-based, P. falciparum Indochina, OD700, 1 h (AID 1154). Particulars: P. falciparum Indochina infected RBC osmotic lysis, higher = more signal, called active from +8 up or from −8 down.
The nature of assay [4]: PSAC antagonists in infected red cells, primary screen, cell-based, P. falciparum Indochina, OD700, 2 h (AID 1155).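 Further: lysis reports solute entry through the parasite surface anion channel PSAC; channel blockers reduce lysis of infected cells.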 Particulars: P. falciparum Indochina infected erythrocytes, osmotic lysis OD700; higher = more signal, called active from +8 up or from −8 down.
A short description of assay [5]: osmotic lysis modulators in infected erythrocytes, primary screen, PSAC antagonist project, cell-based, P. falciparum Indochina, OD700, 3 h (AID 1156). Particulars: higher = more signal, called active from +8 up or from −8 down.
Assay [6] is described as follows: PSAC antagonists in infected red cells, primary screen, cell-based, P. falciparum Indochina, OD700, 18 h (AID 1157). Particulars: P. falciparum Indochina infected erythrocytes, osmotic lysis OD700, 18 h; higher = more signal, called active from +8 up or from −8 down.
Assay [7] can be described thus: modulators of S6 phosphorylation in cells, primary screen, cell-based, A549, cytoblot, luminescence, serum-stimulated (AID 1158).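 Further: serum-stimulated A549 lung adenocarcinoma cells; signal is phosphorylated S6 detected by cytoblot immunostaining with HRP secondary.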 Particulars: A549 phospho-S6 cytoblot, 5 h, higher = more signal.
In assay [8] the target is NADPH oxidase 2 (Homo sapiens) (UniProt P04839). Kind of assay: NOX2-dependent H2O2 signal modulators, primary screen, NOX inhibitor project, cell-based, HEK293-NOX2, PMA-stimulated, Amplex Red fluorescence (AID 1159). Further: test concentration not given here. Particulars: 45 min, higher = more signal, called active from +8 up or from −8 down.
Sequence of NADPH oxidase 2 (Homo sapiens) (P04839 whole entry, looked up): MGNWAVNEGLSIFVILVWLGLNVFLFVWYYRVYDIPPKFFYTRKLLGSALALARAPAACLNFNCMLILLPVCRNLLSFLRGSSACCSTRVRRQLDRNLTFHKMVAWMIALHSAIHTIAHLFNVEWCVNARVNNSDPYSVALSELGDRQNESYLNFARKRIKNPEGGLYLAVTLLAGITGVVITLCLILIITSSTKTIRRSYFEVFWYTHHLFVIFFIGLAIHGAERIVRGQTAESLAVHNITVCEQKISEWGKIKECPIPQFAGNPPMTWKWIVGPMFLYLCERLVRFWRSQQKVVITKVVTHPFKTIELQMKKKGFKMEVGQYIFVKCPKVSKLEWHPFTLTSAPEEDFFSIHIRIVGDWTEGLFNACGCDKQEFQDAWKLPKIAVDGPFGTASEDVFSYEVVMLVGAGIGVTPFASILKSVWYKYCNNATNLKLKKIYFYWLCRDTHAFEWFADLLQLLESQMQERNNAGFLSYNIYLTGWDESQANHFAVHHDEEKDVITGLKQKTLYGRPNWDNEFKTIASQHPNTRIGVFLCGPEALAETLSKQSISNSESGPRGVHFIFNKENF
The target of assay [9] is NADPH oxidase 4 (Homo sapiens) (UniProt Q9NPH5). Kind of assay: NOX4-dependent H2O2 signal modulators, primary screen, NOX inhibitor project, cell-based, HEK293-NOX4, tetracycline-induced, Amplex Red fluorescence (AID 1160). Particulars: 45 min, higher = more signal, called active from +8 up or from −8 down.
Sequence of NADPH oxidase 4 (Homo sapiens) (Q9NPH5 whole entry, looked up): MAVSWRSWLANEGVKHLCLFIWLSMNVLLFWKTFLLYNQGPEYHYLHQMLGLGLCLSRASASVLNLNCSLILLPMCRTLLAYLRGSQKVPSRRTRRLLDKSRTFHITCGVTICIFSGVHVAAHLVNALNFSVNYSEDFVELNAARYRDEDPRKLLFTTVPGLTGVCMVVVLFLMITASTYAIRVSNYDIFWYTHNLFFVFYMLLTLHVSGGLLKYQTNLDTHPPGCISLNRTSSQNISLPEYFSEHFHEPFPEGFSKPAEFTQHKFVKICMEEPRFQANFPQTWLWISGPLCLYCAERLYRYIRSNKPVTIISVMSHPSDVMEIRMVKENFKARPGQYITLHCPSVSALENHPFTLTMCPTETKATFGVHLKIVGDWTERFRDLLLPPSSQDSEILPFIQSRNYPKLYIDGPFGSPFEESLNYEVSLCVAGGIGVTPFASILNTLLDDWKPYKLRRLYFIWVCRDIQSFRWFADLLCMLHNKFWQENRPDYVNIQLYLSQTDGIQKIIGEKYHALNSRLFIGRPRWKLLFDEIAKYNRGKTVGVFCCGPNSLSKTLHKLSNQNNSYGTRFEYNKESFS
Assay [10] deals with NADPH oxidase 5 (Homo sapiens) (UniProt Q96PH1). Kind of assay: NOX5-dependent H2O2 signal modulators, primary screen, NOX inhibitor project, cell-based, HEK293-NOX5, Amplex Red fluorescence (AID 1161). Particulars: HEK293-NOX5, ionomycin, 45 min, higher = more signal.
Sequence of NADPH oxidase 5 (Homo sapiens) (Q96PH1 whole entry, looked up): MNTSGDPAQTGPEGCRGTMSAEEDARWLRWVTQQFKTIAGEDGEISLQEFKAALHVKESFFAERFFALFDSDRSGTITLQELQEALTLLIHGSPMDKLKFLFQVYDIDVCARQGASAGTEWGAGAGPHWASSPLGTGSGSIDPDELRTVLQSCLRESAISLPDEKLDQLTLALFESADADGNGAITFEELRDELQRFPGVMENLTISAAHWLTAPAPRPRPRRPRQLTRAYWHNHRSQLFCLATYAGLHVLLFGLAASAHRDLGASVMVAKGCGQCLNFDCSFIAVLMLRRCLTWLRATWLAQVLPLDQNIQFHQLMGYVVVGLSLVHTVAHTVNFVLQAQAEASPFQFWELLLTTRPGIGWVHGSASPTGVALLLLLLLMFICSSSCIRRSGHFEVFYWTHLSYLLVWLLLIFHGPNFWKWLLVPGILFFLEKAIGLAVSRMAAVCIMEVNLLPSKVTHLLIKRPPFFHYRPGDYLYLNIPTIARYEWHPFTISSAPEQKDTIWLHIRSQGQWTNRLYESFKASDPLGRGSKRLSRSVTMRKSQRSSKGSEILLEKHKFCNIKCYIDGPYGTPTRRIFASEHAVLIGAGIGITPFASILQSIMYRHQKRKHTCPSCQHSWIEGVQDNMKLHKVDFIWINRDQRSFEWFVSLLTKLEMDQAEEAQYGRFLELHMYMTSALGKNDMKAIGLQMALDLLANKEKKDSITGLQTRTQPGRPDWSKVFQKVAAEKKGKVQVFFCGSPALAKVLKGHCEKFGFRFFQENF
Assay [11] can be described thus: A549 cell viability effects, profiling panel, calcein-AM fluorescence, 48 h, basal (AID 1162). Further: test concentration not given here. To be noted: higher = more signal.
A short description of assay [12]: adipocyte viability effects, profiling panel, cell-based, 3T3-L1 adipocytes, calcein-AM fluorescence, 48 h, basal (AID 1163). Further: test concentration not given here. To be noted: 3T3-L1 adipocytes viability, higher = more signal.
Assay [13] is described as follows: HepG2 cell viability effects, profiling panel, calcein-AM fluorescence, 48 h, basal (AID 1164). Further: test concentration not given here. Particulars: higher = more signal.
A short description of assay [14]: MM1S cell viability effects, profiling panel, calcein-AM fluorescence, 48 h, basal (AID 1165).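 Further: viability of MM1S multiple myeloma cells under basal unstimulated conditions; test concentration not given here.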 Particulars: higher = more signal.
Assay [15] is described as follows: basal RPMI8226 viability, no added stimulus, profiling panel, cell-based, calcein-AM fluorescence, 48 h, PK04 Diversity Set (AID 1166).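 Further: cells grown under basal conditions without added stimulus; test concentration not given here.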 Particulars: RPMI8226 myeloma viability, higher = more signal.
Assay [16] can be described thus: basal HepG2 mitochondrial membrane potential changes, profiling panel, cell-based, JC-1 fluorescence, 24 h, 100 nL compound (AID 1167). Further: test concentration not given here. Particulars: higher = more signal.
The nature of assay [17]: basal 3T3-L1 adipocyte mitochondrial potential changes, profiling panel, cell-based, JC-1 fluorescence, 3T3-L1 adipocytes, 24 h, 100 nL compound (AID 1168). Further: test concentration not given here. Particulars: JC-1 mitochondrial fluorescence, higher = more signal, called active from +8 up or from −8 down.
Assay [18] in a line: basal RPMI8226 mitochondrial membrane potential changes, profiling panel, cell-based, JC-1 fluorescence, 24 h, 100 nL compound (AID 1169). Further: test concentration not given here. To be noted: RPMI8226 myeloma, JC-1 mitochondrial potential fluorescence, higher = more signal.
The nature of assay [19]: basal MM1S mitochondrial membrane potential changes, profiling panel, cell-based, JC-1 fluorescence, 24 h, 100 nL compound (AID 1170). Further: test concentration not given here. To be noted: higher = more signal.
Assay [20] is described as follows: A549 lung cancer cell viability effects, profiling panel, resazurin fluorescence, 24 h, PK04 Diversity Set (AID 1171). Further: test concentration not given here. Particulars: higher = more signal, called active from +8 up or from −8 down.

Activity calls are given as the source filed them.

Turning to `CC1CC/C=C\[C@H]2OC34C=CCN(c5ccc(Cl)cc5)C(=O)[C@H]3N(C(CO)C(C)C)C(=O)[C@]4(C)C2C(=O)O1` (stereo not given in full), the z-score in assay [1] is -0.397 (inactive); in [3], 2.3 (inactive); in assay [4] it was 0.798 (inactive); in assay [5] it was 0.647 (inactive); in assay [6], 0.647 (inactive); in [7], -0.631. Further, the z-score in assay [8] was 1.86 (inactive); in assay [9], -0.264 (inactive); in assay [10], 2.39; in assay [11] it was 0.109; in assay [12], -1.06; in assay [13] it was 0.453. The z-score is 0.955 in assay [14]; -0.105 in assay [15]; -0.174 in assay [16]; -0.21 (inactive) in [17]; -0.362 in [18]; 0.00224 in [19]. The z-score in [20] is -0.392 (inactive). Also, the composite z-score in assay [2] amounted to 0.188.
`NC(=O)NCC#Cc1ccc2c(c1)[C@]1(C(=O)N2)[C@H](c2ccc(OCCO)cc2)N2[C@H](c3ccccc3)[C@H](c3ccccc3)OC(=O)[C@H]2[C@@H]1C(=O)N1CCCCCCC1`: the z-score in assay [1] is -1.89 (inactive); in assay [3], 4.46 (inactive); in assay [4], 1.05 (inactive); in assay [5], 0.323 (inactive); in assay [6], 0.565 (inactive); in [7] it was -0.0231. Also, the z-score is 1.9 (inactive) in assay [8]; 1.15 (inactive) in [9]; 0.333 in [10]; -0.702 in assay [11]; -0.467 in assay [12]; -0.455 in assay [13]. The z-score in [14] was 0.135; in [15] it was -1.31; in assay [16], -1.76; in assay [17] it was -1.87 (inactive); in assay [18] it was -0.638; in assay [19] it was -1.02. Further, in [20], the z-score was 0.252 (inactive). For the same molecule, the composite z-score in assay [2] worked out at 2.86.
`COCCOC(=O)N1C(=O)[C@@]2(c3cc(C#CCCO)ccc31)[C@H](c1ccc(OCCO)cc1)N1[C@H](c3ccccc3)[C@H](c3ccccc3)OC(=O)[C@H]1[C@@H]2C(=O)N1CCc2cc(OC)c(OC)cc2C1`: the z-score was 0.526 (inactive) in assay [1]; 3.2 (inactive) in [3]; 1.67 (inactive) in assay [4]; 0.226 (inactive) in assay [5]; 1.1 (inactive) in assay [6]; -0.354 in assay [7]. Besides, the z-score in assay [8] is 0.898 (inactive); in [9], 1.01 (inactive); in assay [10], 1.23; in assay [11] it was -0.874; in assay [12], 0.586; in assay [13], 0.863. In addition, the z-score in assay [14] is 0.541; in [15], 0.263; in assay [16], -0.0698; in assay [17], 1.79 (inactive); in assay [18], -0.299; in assay [19], -1.48. Further, the z-score in [20] is -0.533 (inactive). The molecule further registered a composite z-score in assay [2] of 0.777.
Regarding `CC(C)c1ccc(NN2C(C(O)c3cccs3)C=CC3C(=O)N(c4ccccc4)C(=O)C32)cc1` (stereo not given), the z-score is -1.5 (inactive) in assay [1]; 3.11 (inactive) in assay [3]; 0.962 (inactive) in [4]; 0.566 (inactive) in assay [5]; 0.899 (inactive) in assay [6]; -1.16 in assay [7]. Moreover, the z-score in [8] was -1.11 (inactive); in [9], -3.51 (inactive); in assay [10], -2.9; in [11] it was -0.869; in assay [12] it was -0.986; in [13], -0.245. The z-score in assay [14] is -0.639; in assay [15], -0.476; in [16] it was -2.91; in assay [17], -1.73 (inactive); in assay [18] it was 0.183; in [19] it was 0.491. Further, the z-score in assay [20] was -0.28 (inactive). This molecule also had a composite z-score in assay [2] of 0.498.
As for `CN1C(=O)C2C=CC(C(O)C3CCCCC3)N(N(c3ccccc3)c3ccccc3)C2C1=O` (stereo not given), the z-score in assay [1] is -1.11 (inactive); in assay [3], 0.801 (inactive); in assay [4], 1.09 (inactive); in assay [5], 0.332 (inactive); in assay [6], 0.926 (inactive); in [7], -1.47. Besides, the z-score in assay [8] is -0.557 (inactive); in [9] it was -0.635 (inactive); in assay [10], -0.0135; in [11] it was -0.42; in assay [12], -0.88; in [13] it was 0.149. Further, the z-score in [14] was 0.241; in assay [15], -0.758; in assay [16], -0.954; in assay [17], -1.2 (inactive); in assay [18] it was -0.361; in [19] it was -0.365. Further, the z-score in [20] was -0.361 (inactive). For the same molecule, the composite z-score in [2] stood at 0.344.
